Data reported in the supplement of paper PMC12632987.
The full ranking holds about 2,300 sequences; the median of “median log2 fold change of GCK-ALFA target abundance (FLAG IP / Myc IP barcode read proportion)” is about 0.095, and the lowest 2% start at about -0.47. The full list was thinned out, with the lowest values kept by preference.

B1: LC3A_3_1723 (protein)
chain: MEKIKAEALAVLKAQGASPETIKAAEELLKALEEKGFLEAAKTLLEELKKLKGVSSEDLLAALKDLLYKVTNEDLSEEEVIEEIKREFSVLKSAKEIEEL
B2: LC3A_141_386 (protein)
chain: MKKEFEFTATEEEAQEVFDFFDEVEKELLEMIEESGGKPVKVKVTIKATNDETGEVVEKEEEFTVTKENVSEVMEGLAIEVLSLLDKVKGTVEVKIEAEV
B3: LC3A_28_1018 (protein)
chain: SELEEQIEEIEKEVEEAIEKGEDVVVTLEIKGSMSEEEVREAMERVKEIVLEGAEKGKVDLVIDVDKDVSQEKLDIVLEAADEIEEKAPNVNVIIALEER
B4: LC3A_147_510 (protein)
chain: YLVEIDVDLLVKNAVEEVKKRFKEIVEKLKKKGYKVELEIKEEKIDENTYYVEVTIKIYAETKEEAEKAANETLSLLDEMLEELKDEILGSLISVDIEET
B5: LC3A_59_2020 (protein)
chain: SEEIEEYREKMRANIDDIDAFTATVREALEKFKDDPEKVKEILKAAMDVVVEELGADKEEAEKVLEEMLKILEEEKDKEKAIEKIVDLIRDLLLLTPIEE
B6: LC3A_free_8_2464 (protein)
chain: ASQKLVDTIVAKLDELEKALVKKAKEEGKSRLDILELELEVGSAIAELISNVDASPEEILKTLKEDLKDIIKVAKEIGEEVAKLAKEKSKEILAEAEALI
B7: LC3A_17_552 (protein)
chain: REELRERLRRLLEELRALVERLEPYDPEAARRLRERLERAEELLEAGRLREAAETLAEAAREAARRAEELEPKYGNEMSVLAMEFNGLELEAIGLLLELD
B8: LC3A_132_298 (protein)
chain: DEEKAKEILEKVKEKVEEAKENIDNEEKVEELLEEIEELIKEAEEKLSPELLAKVMEEVAELLDELSQKFLEAGKEHLAMLADGLAIEAESLALRAEKEI
B9: LC3A_3_1773 (protein)
chain: MEELLARFEEKLRAAGFSEEVIKEALAAIKTFLEKGREEVAETFLELMLEAKDLSEEKLLVMARMAKELAEESKVSEEELIKELKRLFESIAGIEELDEE
B10: LC3A_3_1887 (protein)
chain: MDEKIEETLKRLKEAGASEETLEAFKRVVEKLKARGWDEALNTLIEKVDELLDAPDEVRLAFLQDVLALLDTPGVSEEELIAGINELATLAKNEAEIIEL
B11: LC3A_28_691 (protein)
chain: SAIDETIARIRAQAEAALAAGEEALLEVTVPATATQEDIDRLIATIREAVERLAGVGKVYIVVDVESGVAQENITRLADALDELEAEYPNVTVVIALDED
B12: LC3A_28_654 (protein)
chain: EEVEKELKEALKEAEEAKKKKEPAVITIKVSGKVNEEELKKILETLEKIAELLKDIKGSAIIIDLDKDVKEEFKNKLIDKAEELEKKYPNVTVIIALEER
B13: LC3A_3_1762 (protein)
chain: MEAFIEAAAKELKEAGASEELIEKASRALRLLLERGLEETAKEFVKVLLELLKKSEELALDLAEDVLTLLETSTLSPEELAKAVRSEMNAALSEAEIEEL
B14: LC3A_28_950 (protein)
chain: MSIEENIEKALKEAKEAKEKNEPVVITLVLEDDPSEEAVEALIEAMEEIAELLKDIKGTTIIVDVSSKVKQEHIDAIADKGEEIEKKYPNINVIIALDED
B15: LC3A_102_127 (protein)
chain: EVEKLKKELLEKVKKEVEKLLEKDKSLSEEEKKKILELAEKLAEAKLENAEIEIQHGFVDIYLEDKAIELQEELEKIDKELAKKINEIIEKGVEEFRKKL
B16: LC3A_free_46_2348 (protein)
chain: YKAEILIDLLAKDKETLEKAVKEIVEEAKKIAEKYNLELEIKVKIEKLEDGSYYAEIEITLKGETEEDLQKAVNELINKIEEIAKKYGVAAIISYEIIKE
B17: LC3A_28_708 (protein)
chain: NPLEESIKKALEEAKAAAKAGESTVITIKVPGSATEEDIEKLIKALEEIAEITKDLPSTSIIIDVDGGVKQEHIDKIADAAEEIEKKYPNVTVIIALDET
B18: LC3A_147_403 (protein)
chain: YIVEADIDIITKNAKEEVLAAFEEIVEELKEKGYEVELEVEVEKLDEDTWYINVKIKVETETKEEAEEVADYIEDKIDEIEEKLKDKILASLISIEIIEE
B19: LC3A_free_46_2366 (protein)
chain: VKAEIDIDFLVETKEKAEELAKELEEEIKKIAEKYGVKVKIEVKIIKNPDGTYSLEIEIELEAENKETLQKAVNEIIDSIDKIAEKFNVSYIISVEIIDE

These binders were tested against MAP1LC3A, Q9H492 (assay: median log2 fold change of GCK-ALFA target abundance (FLAG IP / Myc IP barcode read proportion) (log2 ratio); each designed protein is fused to an ALFA-tag nanobody in HEK293 cells to bring the named protein to FLAG-tagged glucokinase (GCK); Myc marks an untargeted standard; higher = target protein stabilised (more abundant)). Settings: target protein: 3xFLAG-MCP-GCK-ALFA reporter; HEK293 landing pad (RPLP).
Outline: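 The readout is target abundance, the per-binder median log2 ratio of FLAG to Myc barcode read proportions. It came from HEK293 landing-pad cells carrying a recombined ALFA-nanobody-fused binder library, induced with 2 μg mL^−1 doxycycline and transfected with a plasmid for a FLAG-tagged target and a Myc-tagged standard. After 48 h, lysates were immunoprecipitated with anti-FLAG and anti-Myc, and circular RNA barcodes were reverse transcribed, amplified and sequenced. Each barcode needed a proportion of at least 10^−7 in both replicates and each binder at least 3 barcodes per replicate, a pseudocount of 10^−6 was added, and the replicates were pooled.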

Binder	median log2 fold change
B1	0.206
B2	0.221
B3	-0.171
B4	-0.119
B5	-0.571
B6	-0.304
B7	0.248
B8	-0.0134
B9	0.23
B10	0.21
B11	-0.0472
B12	0.153
B13	0.226
B14	0.204
B15	-0.519
B16	-0.204
B17	0.0817
B18	-0.0503
B19	0.102
